The campaign covered roughly 53,000 sequences. About 3,700 (7%) were called active. The entries come from a sample that favours actives as a whole. Values without a mark were called inactive.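 The calls were made as follows: active = gene knockdowns whose robust z-score for IL-1 alpha signal is at least 2 or at most -2, so actives lie on both sides; inactive = the rest.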

The nature of the experiment: Components of the Cytosolic LPS Sensing Pathway: Gene Identification via Genome-wide siRNA Screen.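 Also: robust z of the log signal after scaling to non-targeting control siRNA wells of the plate.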 Particulars: RAW264.7 macrophages, IL-1a HTRF, actives lie on both sides, screened at 100 nM (by protocol), cells primed 5 h with Pam3CSK4 first. The procedure, abridged:
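Read-out: IL-1a HTRF on supernatant, divided by plate negative-control median ×100, log-transformed and converted to robust z-score. Cells were RAW264.7 given 100 nM siRNA, Pam3CSK4-primed 5 hours, then LipidA-transfected 24 hour.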
(In general: In TR-FRET formats the signal depends on donor and acceptor labels being close together.)
Regarding GGUUUAUGGGACAGUUUUUTT against Plk2, the z-score is 5.58 (active).
Under CCUGGACACGAUUUCAGAGTT against Rbm6 stands 1.18.
Under CCUUUGAGCCAGUUAUUUATT against Slc25a27 stands 0.366; under AUUCGGGAAAAUUUUAGACTT against Rbfox3, -0.171.
Under CCUCUUAUUCAGAAUGUCCTT against Bnc2 stands 0.451.
Consider GGAAUUCCAAUGUUACCAUTT against Meltf, for which the z-score is 3.35 (active).
For CCCUUGCCUCAAAGAUCUUTT against Tex48 the value was 0.633.
Under GCUGCCUACCUGUGAAAGUTT against Pgam2 stands 2.82 (active).
Under CCAGUAUAUUCUGAGGGUUTT against Isl1 stands 0.374.
Regarding GGGAAGAAAUCCAAGAAGATT against Cnpy3, the z-score is -0.836.
For GGCAGAAAGCAGAAACAGUTT against Mok, the z-score is -0.901.
For CGUGCUACAGAUGCGUCAUTT against Exoc8 the value was 0.783.
For the sequence GGAUUGGCAAGCAGCUAACTT against Dnase2a, the z-score is -2.08 (active).
Under GGAGAACUGAAGAAUCCAATT against Med11 stands 1.78.
On to GGCACAGACCUCACAGUUATT against Olfr64, for which the z-score was 0.534.
Under CCAAUAUGAGACCAUCAUUTT against Sv2b stands 0.385.
Turning to GGCUUUGGCAUGAUUGGCCTT against Tmem214, the z-score is -2.72 (active).
Consider GCCAGUGUGACAUUUGGUATT against Eed, for which the z-score is 0.651.
Under GGCAAAUUUUUGGAGAUGUTT against Hspa4 stands 0.931; under GGCUGAAAAACUCAAUUAUTT against Boll, -0.813; under GGCUUUCAUGUGCCGUUUUTT against Gstm5, 2.39 (active).
For GGAGCUUAUCAACUACUAUTT against Cltc the value was -0.181.
For GGGUUAAUGCAGCUCACGUTT against Lrrtm1 the value was 0.425; for GGAUUGUCCUUGAUGGCUGTT against Plek2, -0.116; for GGAGACAGUUCAGAAGUGGTT against Glp2r, 0.0837.
As for GGUGGAUAUUGAUAUCAAGTT against Fga, the z-score is 3.31 (active).
As for GCUGAGAGGUAAAGACACATT against Cntd1, the z-score is 0.116.
Regarding GCAUUACUAAUCAAAGUGGTT against Abcb1b, the z-score is -0.78.
Under GGACAGGAAGAAAAGAAACTT against Vmn2r-ps11 stands -1.19; under GCUCCACCGAGAAAUUACUTT against Magt1, 1.63.
For GGUCUCGCUCCAAGGAAGATT against Tra2b the value was 2.56 (active); for GCUGUGGUAAACUGAAACUTT against Glis2, -1.89; for GGAGCGAGAAGCUUUAGAATT against Ubxn1, 0.61.
With GGAGUCAUAUGCACAGAUCTT against Tcte3, the z-score was -0.706.
With GGACAAUGAAGGAAUUGAUTT against Mdm4, the z-score is -0.579.
For GCCUCUUUAUAAUAUAAGGTT against Pcgf6 the value was -0.687.
Under CGAACUGGUAGAAGUUAUUTT against Csgalnact2 stands 2.07 (active); under GCAAAGAAGUGUAUGUGUUTT against Olfr273, 0.0336.
With GGAGAAGAUUUUCUGUAUCTT against Atp13a5, the z-score is 0.545.
Under GGCAAAUGGAAAAUUCUGCTT against Rlim stands 0.982; under GCAAGCAAUAGAGGAACCUTT against Rnf38, 0.0643.
For GGACAAGCUAAGCAUUGAGTT against Atp6ap1 the value was -1.45; for GCAAAGACGAAAUGCCGAGTT against Ttc32, -0.23; for GGUAACAAGAGGUCUAGCATT against P2ry1, 3.66 (active).
On to GGAUGCCUUGAAGAAAUUATT against Olfr1044, for which the z-score is 1.34.
For GCAACAAAUUUGAAUCAGATT against Chic2 the value was -0.185.
For GCACAUAGUGUAUCUAUACTT against Cd86 the value was -1.24; for GCCUGAUCGAUACGUGAUCTT against Naaladl1, 3.35 (active); for GGAAGACCUUCUUAAACACTT against Prokr2, 1.26.
On to GCCUUACAACAAGCAACACTT against Esrp1, for which the z-score is -0.385.
GGUUCAUGAAUGACAAACUTT against Sult4a1: the z-score is 0.383.
Under GGAAACUACAAAUUUGGCATT against Krtap6-2 stands 0.195; under CGACCAGUCACAAUGGUUATT against Edil3, 1.43; under GGGUGUUUGGAGAUUGUGUTT against Heatr3, -2.93 (active).
As for GCAAGAAUCAUCCGGUUACTT against Ttc39b, the z-score was 1.36.
On to GGAUUAGGAUCAGCAGGAUTT against Accs, for which the z-score was 1.01.
Under CCCAAGAGUGUUUGAGAACTT against Zbtb43 stands 0.213; under GGACCUUUUAUCUGAAAUGTT against Papln, 1.54; under CGGAAAUGUAAGUACUUUATT against Taf13, 2.25 (active).
Regarding GGAUAAUUAUAGGAAGAGCTT against Ncapd3, the z-score is -0.507.
For GGAAUGUGGUUUCCUGUUATT against Fscn3 the value was 0.502; for UCCAAGCUGUUGUUUAUACTT against Acsl1, -0.0655.
Turning to GCUCAUGUCAGGAGAGAGUTT against Ocel1, the z-score was -2.41 (active).
With GGUGUUUAUCGACAGGUACTT against Myo15, the z-score is 0.126.
Turning to GCCCAUCACUUAUAGUGGGTT against Usf2, the z-score was -0.799.
Under GGUGUUGGAUCAUGAUGUUTT against Nf2 stands -2.14 (active).
For CCAUUCGAGAUGAGAAGAATT against Gcc1 the value was -0.287; for GGAAUUUCAGGAGAUACUGTT against C1qtnf12, -1.04.
Take GGCUGUAUGCUCAGACUGATT against Olfr147: the z-score was -1.25.
Under CGUUACGUAAAUCUUGUGATT against Sstr2 stands 0.227; under CGGAAAGUCCGGUUUCGAATT against Grxcr1, 0.156; under GGCUAGUUUUCUCUUAAAUTT against Usp1, -3.12 (active).
In the case of GGUAUUAUCUGCAUGGGCATT against Mkrn3, the z-score was 0.273.
For GGUGACCACUUUUAUCUGATT against Olah the value was 0.601; for GGCUAUGGAGUUCACCACATT against Krtap5-5, -2.66 (active); for GGCCAACAAUAUAAAAGACTT against Pus3, -0.641.
Consider GGUGAAGAGUUCAAACAUCTT against Atp9a, for which the z-score was 1.29.
Under CGCUAAUCUUCGAAAACCUTT against Abcc12 stands -0.998; under GCACAUUUAUCCCGGUGUATT against Pnpla2, -2.01 (active); under GCGGAGUGUGAAACACUGATT against Ccdc32, 0.842.
For GCUGUCCUACUGAGCUUGCTT against Gdpgp1 the value was -0.0224; for GGCAGAUAUUUAGAUGAUGTT against Pdyn, -0.932; for GGGCUUUCUUGGUUUUAUCTT against Depp1, -0.377.
Under CCCAAAACUUCGUUUGUGUTT against Vezf1 stands -0.973; under GUCCUGGAAGAAAUGAGAATT against Ifna4, 0.781.
GGCUCACAGGACCUAUUUCTT against Col6a6: the z-score was -3.15 (active).
For CCCUAGAAUUAUAUCCUGUTT against Col4a1 the value was -0.494; for CCCACUAAGGAGAUCAGUUTT against Lasp1, 1.32.
For GGAGAUCUUCAACUGCCACTT against Rps6kl1 the value was 0.842; for GGACCUGAAACACGCCAAUTT against Cdk18, -0.35.
For GCUCAGUAAUCUGAGGCCATT against Lox the value was -2.03 (active); for GGCUGACUCGCUUUCACCATT against Efna2, 0.522; for GGAGAUCGAAAAGAAUUUCTT against Mx2, 1.17.
As for GGUUUUGUUAUGGUAAGUCTT against Vdr, the z-score was -0.573.
For GCCUCUACUGGUUAUUUAATT against Slc22a15 the value was 2.09 (active); for GGAGAUCACUAUGUUCUGATT against Ivd, 1.46.
For GGUCAUCCGAGAUUUCACCTT against Elavl3 the value was -0.944; for GCGGCCUUCGAAGAUAUUCTT against Pnliprp2, -0.144; for GCACAACAUACCCUGUGGUTT against Syn1, -2.72 (active).
Under GGAGGUGCGCUUCUUUAACTT against Chst5 stands 0.24; under GGUGAAAGACACUUGAAUUTT against Cdk2, 0.625.
For the sequence GGCUGUCACCCUACAUGACTT against Uba1, the z-score was 0.0469.
Under CGUGGAUGAGAACUAACCUTT against Rpl31 stands 1.24.
For GGGUCUCUUGUGGUACAUCTT against Cln3 the value was 3.41 (active); for GGCCAUCUUUGACAGUGCUTT against Dnah1, 1.11; for GGAACAAAUGUUCGAAAUGTT against Eif4a2, -0.0347.
Under CCUCAAUCAAAAUGUAAGUTT against Atp6v0a2 stands 0.456; under GGAGAAACCAGGAUCUAUUTT against Rnf14, 2.22 (active); under GCUGGUGAACCAAAAACUCTT against Ccdc3, -0.366.

The values above are taken from PubChem BioAssay AID1508600 (Functional Genomics Laboratory (NCATS/FGL), 2020).
